Hits are enriched below; roughly 6.9% of the tested compounds scored in any of these assays.
Giardia kill: Small Molecules that selectively kill Giardia lamblia: qHTS; Giardia lamblia trophozoite viability; activity change, % at 7.66 µM, hits read low; 340,000 compounds, 0.15% hits; AID 540267, 2011; in the data active = activity change below about -80%; inconclusive = between about -30% and that limit;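 also: parasites exposed to compound for two days anaerobically before the ATP read; % is scaled to controls: 0 for no effect and ±100 for the full control effect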
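Anaerobic 48 hrs incubation at 37 deg C of 100 trophozoites/well with test compounds; ATPLite 1-Step luminescence, 15-30 min RT, reports cellular ATP as viability.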
IL-1B inflam inh: qHTS for Inhibitors of Inflammasome Signaling: IL-1-beta AlphaLISA Primary Screen; THP-1 LPS/ATP IL-1B secretion, AlphaLISA, 16 h; hits give low values; activity change, % at 57.5 µM; 360,000 compounds, 4.7% hits; in the data active = activity change below about -50%; inconclusive = mostly about -30% to -49%; also: % is scaled to controls: 0 for no effect and ±100 for the full control effect
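THP-1 cells pretreated 1 hr with compounds (up to 57.5 uM final), then stimulated with LPS (250 ng/mL final) plus ATP (1.25 mM final); secreted IL-1B measured by AlphaLISA after 16 hr, decreased signal indicating inhibition.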
Vif-APOBEC3F blk: qHTS for Inhibitors of Vif-A3F Interactions: qHTS | HeLa A3F-eYFP + Vif (tagged APOBEC3F with the HIV-1 protein that degrades it), YFP fluorescence increase | Potency, µM (titrated, usually from 46.1 µM), for the others: top-dose activity, negative = active | 390,000 compounds, 0.2% hits | AID 602313, 2012; also: potency is read from the fitted curve at half-maximal effect; % of control where 0% means no effect; nearly all actives have a fitted effect of over 65% in size
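Fluorescence increase (Ex 488/Em 500-530) after overnight compound treatment at 37 deg C flags inhibition of Vif-driven A3F-eYFP loss in stable HeLa A3F-eYFP/Vif cells seeded overnight beforehand.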
MCF10A rerep: A quantitative high throughput screen for small molecules that induce DNA re-replication in MCF 10a normal breast cells; Potency, µM (top dose mostly 46.1 µM), without a hit: top-dose activity, positive = re-replication, usual class: activators; MCF 10A DNA re-replication, Hoechst nuclear intensity, 48 h; 350,000 compounds, 2.9% hits; AID 624296, 2012; also: potency is read from the fitted curve at half-maximal effect; % of control where 0% means no effect; nearly all actives have a fitted effect of over 50% in size
SW480 rerep: A quantitative high throughput screen for small molecules that induce DNA re-replication in SW480 colon adenocarcinoma cells; SW480 DNA re-replication, Hoechst DNA content imaging, 48 h; Potency, µM (doses to about 46.1 µM), inactives show at the top dose re-replication activation, usual class: activators; 340,000 compounds, 1.8% hits; also: potency is read from the fitted curve at half-maximal effect; % of control where 0% means no effect; nearly all actives have a fitted effect of over 55% in size
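250 cells/well; 23 nL cpd via pin tool; 48 hr, 37 C, 5% CO2; Hoechst 40 min; imager read of total nuclear intensity, ex 405/em 500-530 nm.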
Vif-APOBEC3G blk: qHTS for Inhibitors of Vif-A3G Interactions: qHTS | DNA dC->dU-editing enzyme APOBEC-3G (Homo sapiens), Q9HC16 | HeLa A3G-eYFP + Vif (tagged APOBEC3G with the HIV-1 protein that degrades it), YFP fluorescence, overnight | Potency, µM (highest dose often 46.1 µM), for the others: at the top dose activity, negative = active, most hits filed as inhibitors | 410,000 compounds, 0.076% hits; also: potency is read from the fitted curve at half-maximal effect; % is scaled to controls: 0 for no effect and ±100 for the full control effect; nearly all actives have a fitted effect of over 60% in size
Target sequence (Q9HC16 whole entry, looked up): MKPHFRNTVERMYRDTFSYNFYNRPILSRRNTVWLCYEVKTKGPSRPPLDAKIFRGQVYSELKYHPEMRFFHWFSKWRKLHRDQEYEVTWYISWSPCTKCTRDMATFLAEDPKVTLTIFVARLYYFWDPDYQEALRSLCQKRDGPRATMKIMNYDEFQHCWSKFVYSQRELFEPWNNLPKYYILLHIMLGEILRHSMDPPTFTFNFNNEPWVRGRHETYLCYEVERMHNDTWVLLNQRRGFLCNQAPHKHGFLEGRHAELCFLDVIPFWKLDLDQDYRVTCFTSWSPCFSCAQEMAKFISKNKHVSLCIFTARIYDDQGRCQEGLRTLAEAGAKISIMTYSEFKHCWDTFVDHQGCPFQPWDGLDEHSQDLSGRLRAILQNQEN
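Read-out is eYFP fluorescence (Ex 488/Em 500-530) from Vif-expressing HeLa A3G-eYFP cells; more signal means A3G escaped Vif-mediated degradation. Cells plated overnight, compound pinned in, incubated overnight at 37 deg C.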
An asterisk follows results filed as active; ? = inconclusive; . = not tested or not shown; [ ] = dose if it differs, or a comment. Unless noted, calls follow the shape of the dose curve; as a rule, active = well fitted curve in the direction sought with a large enough effect; inconclusive = small, poorly fitted or top-dose-only effect, or another doubt; inactive = no such curve, though single readings can be large; an effect the other way counts as inactive or inconclusive.

SMILES	Giardia kill	IL-1B inflam inh	Vif-APOBEC3F blk	MCF10A rerep	SW480 rerep	Vif-APOBEC3G blk
CC(=NCCc1c(C)[nH]c2ccc(OC(F)(F)F)cc12)C1=C(O)CC(c2ccccc2)CC1=O (stereo not given)	3	-12	0%	8.2µM*	8.2µM*	-26%
CCOc1cccc2sc(N(CCN(C)C)C(=O)CCS(=O)(=O)c3ccccc3)nc12	15	-19	2%	-3%	-3%	-5%
COc1cc(OC)cc(-c2cc3nc(C)c(CCC(=O)NC(C)CCc4ccco4)c(C)n3n2)c1 (stereo not given)	5	-21	3%	?	-3%	1%
CCCc1ccc(S(=O)(=O)N2CCC(Oc3ccc(-n4cnnn4)cc3)CC2)cc1	.	.	6%	.	.	-2%
COc1ccc(C2SCCN2C(=S)Nc2ccc(Cl)cc2)cc1 (stereo not given)	8	-6	?	-2%	4%	-1%
COc1ccc(C2CC(c3cccs3)=NN2C(=O)CSC2=NCCS2)cc1 (stereo not given)	-1	-81*	-9%	19%	0%	1%
CN(C)CCOC1(Cc2ccc(F)cc2)CCC(C(C)(C)C)CC1 (stereo not given)	-9	-104*	3%	11%	12%	-1%
CN1CCN(c2ccc(C(=O)c3ccccc3)cc2[N+](=O)[O-])CC1	28	-53*	-3%	?	-15%	0%
Cc1ccc(CNC(=O)C2CCCN2C(=O)Nc2ccc(C)cc2)cc1 (stereo not given)	-8	1	2%	-10%	4%	2%
CCc1cccc(NC(=O)COC(=O)c2ccccc2OCc2ccccc2Br)c1	.	.	.	.	.	2%
O/N=C/c1cn(-c2ccccc2)nc1-c1cccnc1	4	?	-20%	1%	0%	-1%
O=C(COC(=O)c1ccc([N+](=O)[O-])cc1)Nc1cccnc1Cl	4	9	7%	-1%	-6%	2%
O=C(c1ccc([N+](=O)[O-])o1)N1CCN(c2nc3c(F)cc(F)cc3s2)CC1	?	-71*	?	?	?	-8%
CCCNC(=O)COC(=O)c1ccccc1C(=O)c1ccc(Cl)c([N+](=O)[O-])c1	-2	-103*	16%	?	6.5µM*	?
Cc1ccc(NC(=O)c2cc([N+](=O)[O-])ccc2NCc2cccnc2)cc1Cl	-23	-54*	2%	6%	11%	-2%
CCCCN(Cc1cc2ccccc2[nH]c1=O)S(C)(=O)=O	9	8	0%	-1%	10µM*	-1%
c1cc(Nc2cccc3nccnc23)c2nccnc2c1	25	-54*	1%	13%	8.2µM*	-10%
COc1ccc(N2CCN(C(=O)c3ccc(CNS(=O)(=O)c4cccc(OC)c4)cc3)CC2)cc1	17	-84*	0%	8%	?	2%
O=C(C=Cc1ccccc1)c1c[nH]c2ccccc2c1=O	5	-98*	-4%	6.5µM*	8.2µM*	-23%
O=C1C[C@H](c2ccc(-c3ccccc3)cc2)N1S(=O)(=O)c1ccccc1[N+](=O)[O-]	-11	.	.	.	.	-1%
CCOc1cc(C2C(C#N)=C(N)OC(C)=C2C(C)=O)c(Br)c(Br)c1OC(C)C (stereo not given)	-2	0	-17%	16µM*	8.2µM*	-21%
CCOc1cc(/C=N\Nc2ncc(F)c(N3CCOCC3)n2)ccc1Oc1nc(Cl)ncc1F	-3	-83*	14%	?	-2%	-2%
CCSCCc1nnc(NC(=O)Nc2cccc(C(F)(F)F)c2)s1	-14	-69*	1%	?	?	8%
O=C(c1ccc2c(c1)OCO2)C1CCCN(Cc2cn[nH]c2-c2cccc(F)c2)C1 (stereo not given)	5	-92*	2%	-10%	1%	-4%
Cc1ccc(S(=O)(=O)N2CCc3cc(C(=O)N(C)Cc4ccccc4)ccc32)cc1	.	.	-1%	.	.	0%
SMILES	Giardia kill	IL-1B inflam inh	Vif-APOBEC3F blk	MCF10A rerep	SW480 rerep	Vif-APOBEC3G blk
CCS(=O)(=O)n1nc(-c2ccco2)nc1NCc1ccc(C(C)C)cc1	.	.	-12%	.	.	-5%
NC(c1ccccc1)c1csc(NC(=O)Nc2ccc(OC(F)(F)F)cc2)n1 (stereo not given)	.	-24	.	.	.	-7%
Cc1ccc(NC(=O)C2CCN(C(=O)[C@@H]3Cc4ccccc4CN3)CC2)cc1	-8	-9	-1%	1%	3%	-3%
COc1ccc(C(=O)Nc2ccc(Oc3ncnc4sc(-c5ccccc5)cc34)cc2)cc1OC	-8	0	-7%	3.3µM*	.	-1%
CCOc1ccc(CNC(=O)CCC(=O)N2CC3CCCN3c3ccccc32)cc1 (stereo not given)	.	.	0%	.	.	3%
CCCCCN1CC(=O)N2[C@@H](Cc3c([nH]c4ccccc34)C2(C)C)C1=O	4	35	?	6%	-2%	-2%
COc1ccc(C2c3cccn3CCN2S(=O)(=O)c2ccc([N+](=O)[O-])cc2)cc1 (stereo not given)	.	.	-4%	.	.	-1%
COc1ccc(OC)c(S(=O)(=O)N2CC=C(c3c(C)n(CC(=O)N4CCCC4)c4ccccc34)CC2)c1	.	.	-1%	.	.	-2%
CCCCSc1nnc2n(-c3ccc(OC)cc3)c(=O)c3c4c(sc3n12)COC(C(C)C)C4 (stereo not given)	.	.	-3%	.	.	1%
Cc1ccc(S(=O)(=O)N2CCOCC2)cc1NC(=O)c1cc(-c2ccccn2)nc2ccccc12	35	-51*	0%	?	-4%	-7%
COc1cccc(C2CC(c3ccccc3)=NN2S(=O)(=O)c2ccc(C)cc2)c1OC (stereo not given)	0	-8	25µM*	?	-4%	?
CC(Nc1nc(-c2ccc(F)cc2)cs1)c1nc2cc(Cl)c(N3CCCCC3)cc2n1CCCO (stereo not given)	-13	-7	?	21µM*	?	-19%
CCOc1ccc(NC(=O)c2nc(S(=O)(=O)Cc3ccc(C)cc3)ncc2Cl)cc1	.	.	.	.	.	-7%
Cc1cccc(Cn2cccc2CNS(=O)(=O)c2ccc(C)c(C)c2)c1	.	.	-14%	.	.	3%
Cc1ccnc(Nc2nc(-c3ccc(O)c(O)c3)cs2)c1	-27	-60*	-13%	?	5%[1.84 µM]	-2%
Cc1ccc(C)c(N2CCN(CCCNC(=O)c3cnn(-c4ccccc4Cl)c3C3CCN(C(=O)OC(C)(C)C)CC3)CC2)c1	.	.	9%	.	.	-16%
CCOc1cc(C(=O)NC(C)C2CC3CCC2C3)cc(OCC)c1OCC (stereo not given)	1	25	0%	13µM*	-3%	1%
O=C(Nc1cccc(NC(=O)c2ccc([N+](=O)[O-])o2)c1)c1ccco1	-85*	-90*	3%	2.3µM*	4.1µM*	?
COc1ccc(Cl)c(Cn2cnc3c(cnn3C(C)(C)C)c2=O)c1F	.	.	.	.	.	-1%
NC(c1ccccc1)c1csc(NC(=O)Nc2cccc(Cl)c2)n1 (stereo not given)	.	-104*	.	.	.	-1%

Compound activity from PubChem BioAssay.
